# Laboratory results from PubChem BioAssay AID652001 (The Scripps Research Institute Molecular Screening Center, 2013).
# Target: Acyl-protein thioesterase 2 (Homo sapiens) (UniProt O95372)
# Experiment: LYPLA2 enzyme kinetics with inhibitors – biochemical, substrate-based fluorescence, Ki, Km, Vmax, late-stage follow-up (AID 652001)
# Details: recombinant LYPLA2, resorufin acetate hydrolysis fluorescence, measured here: LYPLA2 (no test compound); Km: enzyme Km; Vmax: enzyme Vmax
# Chain of Acyl-protein thioesterase 2 (Homo sapiens) (O95372 whole entry, looked up): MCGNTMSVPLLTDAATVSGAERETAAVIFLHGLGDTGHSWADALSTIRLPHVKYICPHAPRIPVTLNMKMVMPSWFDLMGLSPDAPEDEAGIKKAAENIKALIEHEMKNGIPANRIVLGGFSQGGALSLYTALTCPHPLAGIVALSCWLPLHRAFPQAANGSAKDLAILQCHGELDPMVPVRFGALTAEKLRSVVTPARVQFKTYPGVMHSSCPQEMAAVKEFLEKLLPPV
compound,measurement,value
COc1ccc(N2CCN(C(=O)c3cc4c(s3)-c3ccccc3S(=O)(=O)C4)CC2)cc1,Km,24.4 µM
same,Vmax,13.8 nM
